Experimental data taken from PubChem BioAssay (NCI).
The panel holds about 83,000 compounds, 20% with a hit somewhere; the sample as a whole holds those more often.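 For each line, cells grew in 96-well plates with the test compound present at a single concentration for 48 hours.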 Values without a mark were called inactive. Active and inactive are the calls of the source. How the source made its calls: active means growth percent below 10; inactive means the rest.

Key:
Test in all cases: NCI-60 one-dose screen, 48 h (100 = growth as untreated, 0 = no growth, -100 = all killed)
Conditions in all cases: 10 µM unless noted
NCI-H23 lung = tested on: NCI-H23 lung
NCI-H226 lung = tested on: NCI-H226 lung
NCI-H322M lung = tested on: NCI-H322M lung
HOP-62 NSCLC = tested on: HOP-62 NSCLC
NCI-H460 lung = tested on: NCI-H460 lung
HOP-92 NSCLC = tested on: HOP-92 NSCLC
NCI-H522 lung = tested on: NCI-H522 lung
A549/ATCC NSCLC = tested on: A549/ATCC NSCLC
786-0 renal = tested on: 786-0 renal
COLO 205 colon = tested on: COLO 205 colon

Compound	growth (NCI-H23 lung)	growth (NCI-H226 lung)	growth (NCI-H322M lung)	growth (HOP-62 NSCLC)	growth (NCI-H460 lung)	growth (HOP-92 NSCLC)	growth (NCI-H522 lung)	growth (A549/ATCC NSCLC)	growth (786-0 renal)	growth (COLO 205 colon)
COC(=O)[C@@H](C)C[C@H](Cc1ccccc1)NC(=O)c1csc([C@@H](C[C@H](C(C)C)N(C)C(=O)[C@@H](NC(=O)[C@H]2CCCCN2C)c2ccc(F)cc2)OC(C)=O)n1	25.6%	29.4%	37.4%	3.87% (active)	3.62% (active)	4.81% (active)	-2.85% (active)	13.9%	15.7%	-53.8% (active)
CC(=O)Nc1nc2c(s1)CC[C@@]1(C)C2=CC[C@H]2[C@@H]3CC[C@H](O)[C@@]3(C)CC[C@@H]21	73.3%	89.9%	79.8%	67.1%	27.3%	84.7%	51.6%	56%	35.7%	72.2%
CCN1C(=O)C(=C/C=C/c2ccccc2)C(=O)N(CC)C1=O	95.5%	94.5%	104%	97.8%	77.8%	116%	73.3%	101%	106%	93.8%
COc1cc2c(cc1OCCCCCn1c(-c3ccco3)nc3ccccc31)N=C[C@@H]1CCCN1C2=O	-50% (active)	-14.9% (active)	-13% (active)	6.15% (active)	4.72% (active)	-5.94% (active)	-23.9% (active)	9.67% (active)	11.5%	4.57% (active)
COc1cccc2c1c(C(=O)C(=O)Nc1cc(C)no1)cn2Cc1ccc(F)cc1	78.8%	75.5%	94.7%	64.1%	71.3%	57.4%	72.5%	91.9%	64.1%	95.4%
Cc1sc2c(c1C)C(c1ccc(Cl)cc1)=N[C@@H](CC(=O)OC(C)(C)C)c1nnc(C)n1-2	28.5%	71.8%	37.3%	36.8%	39.9%	21.2%	2.71% (active)	37.9%	46%	19.3%
CC1(C)CN1P(=O)(N1CC1(C)C)N1CC1(C)C (stereo not given)	105%	109%	111%	102%	112%	103%	104%	91%	109%	107%
COc1ccc(/C(C)=C(\c2ccc(OCCN3CCOCC3)cc2)c2ccc(OC(=O)Cc3ccccc3)cc2)cc1	95.1%	110%	111%	108%	110%	105%	94.9%	94.3%	104%	109%
COc1ccc2c(c1)c(C1(O)CC(CSC#N)OC1=O)cn2C(=O)c1ccc(Cl)cc1 (stereo not given)	89.3%	94.8%	73.5%	104%	104%	109%	95.9%	98.6%	102%	127%
CC(C)=CC1C(C(=O)OCc2cccc(Oc3ccccc3)c2)C1(C)C (stereo not given)	88.6%	102%	96.5%	110%	98.6%	56.8%	73.5%	92.4%	81.3%	101%
CCCCCCCCOC(=O)CCN1CC1	111%	93.5%	107%	124%	115%	77%	121%	99.1%	107%	116%
CC1(C)N=C(N)N=C(N)N1c1cccc(CCCCc2ccc(Cl)c(S(=O)(=O)F)c2)c1	28.4%	57.1%	54.9%	33.6%	21.4%	41.3%	-9.62% (active)	10.6%	5.96% (active)	72.7%
CC(=O)O[C@@H]1CC[C@]2(C)[C@H]3CC[C@]4(C)C(=O)CC[C@H]4[C@@H]3C[C@@H]3SC(N)=N[C@@]32C1	79.6%	83.4%	89.7%	70.1%	38.7%	78.8%	8.26% (active)	47.4%	58.8%	48.8%
Oc1ccc2c3c1OC1[C@@H](O)CC[C@@]4(O)[C@@H](C2)N(CC2CCC2)CC[C@]314 (stereo not given in full)	104%	99.1%	97.7%	107%	115%	86.8%	86.3%	98.9%	96.6%	113%
COc1ccc(C(O)(C(=O)O)c2ccc(OC)cc2)cc1	89.8%	116%	102%	91%	97.2%	95.1%	62%	71.6%	94.8%	102%
O=P(N1CC1)(N1CC1)N1CCc2ccccc21	103%	105%	108%	105%	63.3%	115%	109%	101%	106%	117%
O=C(O)CNC(=O)C(Cl)(Cl)Cl	106%	94.1%	97.7%	107%	96.2%	87.2%	85.1%	98.2%	98.8%	106%
C=COC(=O)CCN1CC1	100%	98.9%	102%	95%	105%	111%	107%	102%	110%	114%
Cc1ccc(C(=O)NCCCOc2ccc(N)cc2Cl)cc1S(=O)(=O)F	98.9%	89%	87.2%	89.1%	102%	96.6%	73.5%	90.1%	86%	105%
Cc1c(C)c([N+](=O)[O-])c(C)c(C)c1[N+](=O)[O-]	112%	100%	121%	109%	113%	135%	80.3%	91.5%	103%	119%
C/C(=C\c1ccn(-c2ccccc2N)n1)[C@@H]1C[C@@H]2O[C@]2(C)CCC[C@H](C)[C@H](O)[C@@H](C)C(=O)C(C)(C)[C@@H](O)CC(=O)O1	20.4%	33.8%	16.6%	41.7%	14.9%	77.4%	11.7%	24.8%	17.8%	-4.12% (active)
CCC1(C)CC(CCNCc2ccccc2O)(c2ccc(C)cc2)CCO1 (stereo not given)	101%	107%	108%	108%	102%	105%	108%	101%	101%	115%
Cn1cc(-c2csc(-c3cn(CCCCN4CCCCC4)c4ccc(F)cc34)n2)c2cccnc21	79.8%	74.6%	81.5%	88.8%	89.3%	51.7%	86.2%	92.6%	-62% (active)	96.7%
O=C(Nc1ccc([As]=[As]c2ccc(NC(=O)c3ccccc3)cc2)cc1)c1ccccc1 (stereo not given)	-71.3% (active)	-85.5% (active)	-76.8% (active)	-96.7% (active)	-30.5% (active)	-93.1% (active)	-75.9% (active)	-63.2% (active)	-94.3% (active)	-83.4% (active)
CCCCCCCCCCCCCCCCCC1OC[C@@H](COC(=O)O[C@@H](C(=O)O[C@H]2C[C@@]3(O)[C@@H](OC(=O)c4ccccc4)[C@@H]4[C@]5(OC(C)=O)CO[C@@H]5C[C@H](O)[C@@]4(C)C(=O)[C@H](OC(C)=O)C(=C2C)C3(C)C)[C@@H](NC(=O)c2ccccc2)c2ccccc2)O1 (stereo not given in full)	54.2%	83.4%	55.7%	68.4%	20.4%	66.4%	57.6%	47.5%	90.6%	13.1%
CN(C)C(=O)Oc1ccccc1	104%	105%	109%	96.3%	97.5%	101%	112%	103%	107%	112%
